For nine molecules, outcome and Potency results are on record in PubChem BioAssay (Tox21).

Unmarked numbers belong to inactive results. Results filed as inconclusive are left out. Calls of active or inactive are those of the source. Unless noted, calls follow the shape of the dose curve; as a rule, active = well fitted curve in the direction sought with a large enough effect in the repeat runs; inconclusive = weak or mixed curves; inactive = no such curve, though single readings can be large; an effect the other way counts as inactive or inconclusive.

A short description of assay [1]: qHTS assay to test for compound auto fluorescence at 535 nm (green) in HEK293 cells (AID 720680).
Assay [2] can be described thus: qHTS assay to test for compound auto fluorescence at 460 nm (blue) in HEK293 cell free culture (AID 720681). An outline of the steps: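 Test compounds were pinned into cell-free culture medium (DMEM with 10% FBS) and fluorescence was read directly at Ex/Em 405/460 nm. Signals were expressed as fluorescence equivalents of triamterene, with DMSO vehicle as control.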
On the technique in general: Quantitative high-throughput screening tests each substance at several concentrations.

Assay [3] can be described thus: qHTS assay to test for compound auto fluorescence at 535 nm (green) in HEK293 cell free culture (AID 720682). An outline of the steps: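 Each library compound, or DMSO control, is added by pintool to medium alone, comprising DMEM and 10% FBS. Emission at 535 nm following 485 nm excitation is quantified against fluorescein.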
Assay [4] is described as follows: qHTS assay to test for compound auto fluorescence at 590 nm (red) in HEK293 cell free culture (AID 720683). The method in brief: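 Tox21 10K library compounds were pinned into cell-free DMEM with 10% FBS and fluorescence was read at excitation 540 nm. Activity is expressed as Rose Bengal sodium equivalency.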
Assay [5] is described as follows: qHTS assay to test for compound auto fluorescence at 590 nm (red) in HepG2 cell free culture (AID 720684). The method in brief:
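Readout: intrinsic compound fluorescence at 590 nm emission after 540 nm excitation, scaled to Rose Bengal sodium. Matrix was cell-free MEM with 10% FBS; DMSO vehicle wells served as control.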

Assay [6] can be described thus: qHTS assay to test for compound auto fluorescence at 460 nm (blue) in HepG2 cell free culture (AID 720685). The method in brief: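 Cell-free plates of MEM plus 10% FBS received 23 nL compound or DMSO vehicle; blue-channel (405/460 nm) intensity scored against triamterene as reference fluorophore.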
Assay [7] can be described thus: qHTS assay to test for compound auto fluorescence at 535 nm (green) in HepG2 cell free culture (AID 720686).
The nature of assay [8]: qHTS assay to test for compound auto fluorescence at 460 nm (blue) in HepG2 cells (AID 720687). The method in brief:
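Cells (2,000/well in MEM with 10% FBS) attached overnight at 37 C, then were exposed to compound or DMSO for 1 hr at 37 C, 5% CO2. Fluorescence read at Ex/Em 405/460 nm, expressed as triamterene-equivalent signal.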

Assay [9] has as its target Glucocorticoid receptor (Homo sapiens) (UniProt P04150). Description: qHTS assay to identify small molecule agonists of the glucocorticoid receptor (GR) signaling pathway (AID 720691; active = well fitted activation curve with a large enough effect in the signal ratio in the repeat runs, not every such curve was filed as active; the % refers to the signal ratio). An outline of the steps:
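Steps: seed GR-bla HeLa cells, incubate 4 h at 37 C/5% CO2; pin-transfer DMSO-dissolved compounds; incubate 18 h at 37 C; add LiveBLAzer B/G FRET substrate; after 2 h at room temperature, measure fluorescence.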

Assay [10] has the same target. The experiment in a line: qHTS assay to identify small molecule antagonists of the glucocorticoid receptor (GR) signaling pathway (AID 720692; active = well fitted inhibition curve with a large enough effect in the signal ratio in the repeat runs, not every such curve was filed as active; the % refers to the signal ratio; also: potency is read from the fitted curve at half-maximal effect). The method in brief: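 Antagonism was scored as loss of dexamethasone-driven (5 nM final) reporter signal in HeLa cells bearing a glucocorticoid response element–beta-lactamase construct, after 18 h compound exposure at 37 C and 2 h FRET substrate loading.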

A short description of assay [11]: qHTS assay to identify small molecule antagonists of the glucocorticoid receptor (GR) signaling pathway - cell viability counter screen (AID 720693). Also: nearly all actives have a fitted effect of over 55% in size.
Assay [12] is described as follows: qHTS assay for identifying genotoxic compounds that show differential cytotoxicity against isogenic chicken DT40 cell lines with known DNA damage response pathways - Rev3 mutant cell line (AID 743014). Also: nearly all actives have a fitted effect of over 55% in size. Also: potency is read from the fitted curve at half-maximal effect.
A short description of assay [13]: qHTS assay for identifying genotoxic compounds that show differential cytotoxicity against isogenic chicken DT40 cell lines with known DNA damage response pathways - Rad54/Ku70 mutant cell line (AID 743015). Also: nearly all actives have a fitted effect of over 60% in size. Also: potency is read from the fitted curve at half-maximal effect.
The nature of assay [14]: qHTS assay to identify small molecule antagonists of the androgen receptor (AR) signaling pathway using the MDA cell line - cell viability counter screen (AID 743041; also: nearly all actives have a fitted effect of over 45% in size). The method in brief: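 qHTS viability read-out; MDA-kb2 AR-luc; R1881-stimulated; 16 h exposure at 37C, 0% CO2; CellTiter-Fluor, 30 min; fluorescence intensity.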
Assay [15] can be described thus: qHTS assay to identify small molecule antagonists of the thyroid receptor (TR) signaling pathway - cell viability counter screen (AID 743064). Also: nearly all actives have a fitted effect of over 50% in size. An outline of the steps: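 CellTiter-Fluor readout, 30 min at 37 °C/5% CO2, following 23.5 h incubation of GH3.TRE-Luc cells with test compound and 1 nM T3 (final).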
A short description of assay [16]: qHTS assay for identifying genotoxic compounds that show differential cytotoxicity against isogenic chicken DT40 cell lines with known DNA damage response pathways - wild type cell line (AID 743012). Also: nearly all actives have a fitted effect of over 60% in size. Also: potency is read from the fitted curve at half-maximal effect. An outline of the steps: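 Cytotoxicity in repair-proficient parental chicken DT40 cells serves as the comparator for Rad54/Ku70- and Rev3-deficient lines. Cells were exposed to compounds for 40 h at 37 C/5% CO2, and ATP-based luminescence (CellTiter-Glo) measured viability.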

Assay [17] in a line: qHTS assay to identify small molecule antagonists of the androgen receptor (AR) signaling pathway - cell viability counter screen (AID 743033; also: nearly all actives have a fitted effect of over 45% in size).
Assay [18] deals with Androgen receptor (Homo sapiens) (UniProt P10275). The experiment in a line: qHTS assay to identify small molecule antagonists of the androgen receptor (AR) signaling pathway (AID 743035; active = well fitted inhibition curve with a large enough effect in the signal ratio in the repeat runs, not every such curve was filed as active; the % refers to the signal ratio). An outline of the steps: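 Steps: seed AR-UAS-bla GripTite HEK293 cells, incubate 4 h at 37C; pin in test compound, then add agonist R1881; incubate 16 h at 37C; add LiveBLAzer B/G FRET substrate, 2 h at room temperature; read fluorescence.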

Assay [19] shares this target. The experiment in a line: qHTS assay to identify small molecule agonists of the androgen receptor (AR) signaling pathway (AID 743036; active = well fitted activation curve with a large enough effect in the signal ratio in the repeat runs, with a control signal flat, not every such curve was filed as active; the % refers to the signal ratio). An outline of the steps:
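Following a 4 h settling period, AR-UAS-bla HEK293 cells were dosed with compounds for 16 h at 37C. A 2 h room-temperature incubation with LiveBLAzer B/G FRET substrate preceded the fluorescence measurement.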

Assay [20] has the same target. Description: qHTS assay to identify small molecule agonists of the androgen receptor (AR) signaling pathway using the MDA cell line (AID 743040; also: nearly all actives have a fitted effect of over 20% in size). The method in brief: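 Agonist activity is measured as luciferase luminescence in human MDA-kb2 cells whose MMTV reporter responds to both AR and GR. Compounds in DMSO incubate 16 h at 37C, 0% CO2, and ONE-Glo is read after 30 min.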

Glucocorticoid receptor (Homo sapiens), sequence (P04150 whole entry, looked up): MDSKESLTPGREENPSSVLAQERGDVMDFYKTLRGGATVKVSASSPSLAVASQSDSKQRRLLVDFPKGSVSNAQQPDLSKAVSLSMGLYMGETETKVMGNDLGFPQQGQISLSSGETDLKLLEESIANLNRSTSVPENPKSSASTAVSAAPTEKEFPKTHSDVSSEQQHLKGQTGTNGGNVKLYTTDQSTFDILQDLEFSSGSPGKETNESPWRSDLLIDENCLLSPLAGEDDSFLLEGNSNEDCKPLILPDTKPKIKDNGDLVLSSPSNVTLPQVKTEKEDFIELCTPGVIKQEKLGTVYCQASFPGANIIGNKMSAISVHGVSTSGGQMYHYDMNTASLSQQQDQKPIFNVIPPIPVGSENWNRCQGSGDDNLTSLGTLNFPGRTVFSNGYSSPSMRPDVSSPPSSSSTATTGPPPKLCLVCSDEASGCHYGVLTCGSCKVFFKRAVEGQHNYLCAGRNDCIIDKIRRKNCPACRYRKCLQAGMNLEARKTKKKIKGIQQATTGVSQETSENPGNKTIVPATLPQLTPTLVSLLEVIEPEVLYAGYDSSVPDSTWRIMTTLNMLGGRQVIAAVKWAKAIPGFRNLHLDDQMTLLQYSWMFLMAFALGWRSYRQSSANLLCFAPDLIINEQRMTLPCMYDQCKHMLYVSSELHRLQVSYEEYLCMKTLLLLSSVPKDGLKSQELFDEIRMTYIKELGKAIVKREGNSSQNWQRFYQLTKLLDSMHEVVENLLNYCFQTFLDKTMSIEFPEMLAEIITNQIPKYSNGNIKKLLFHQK
Androgen receptor (Homo sapiens), sequence (P10275 whole entry, looked up): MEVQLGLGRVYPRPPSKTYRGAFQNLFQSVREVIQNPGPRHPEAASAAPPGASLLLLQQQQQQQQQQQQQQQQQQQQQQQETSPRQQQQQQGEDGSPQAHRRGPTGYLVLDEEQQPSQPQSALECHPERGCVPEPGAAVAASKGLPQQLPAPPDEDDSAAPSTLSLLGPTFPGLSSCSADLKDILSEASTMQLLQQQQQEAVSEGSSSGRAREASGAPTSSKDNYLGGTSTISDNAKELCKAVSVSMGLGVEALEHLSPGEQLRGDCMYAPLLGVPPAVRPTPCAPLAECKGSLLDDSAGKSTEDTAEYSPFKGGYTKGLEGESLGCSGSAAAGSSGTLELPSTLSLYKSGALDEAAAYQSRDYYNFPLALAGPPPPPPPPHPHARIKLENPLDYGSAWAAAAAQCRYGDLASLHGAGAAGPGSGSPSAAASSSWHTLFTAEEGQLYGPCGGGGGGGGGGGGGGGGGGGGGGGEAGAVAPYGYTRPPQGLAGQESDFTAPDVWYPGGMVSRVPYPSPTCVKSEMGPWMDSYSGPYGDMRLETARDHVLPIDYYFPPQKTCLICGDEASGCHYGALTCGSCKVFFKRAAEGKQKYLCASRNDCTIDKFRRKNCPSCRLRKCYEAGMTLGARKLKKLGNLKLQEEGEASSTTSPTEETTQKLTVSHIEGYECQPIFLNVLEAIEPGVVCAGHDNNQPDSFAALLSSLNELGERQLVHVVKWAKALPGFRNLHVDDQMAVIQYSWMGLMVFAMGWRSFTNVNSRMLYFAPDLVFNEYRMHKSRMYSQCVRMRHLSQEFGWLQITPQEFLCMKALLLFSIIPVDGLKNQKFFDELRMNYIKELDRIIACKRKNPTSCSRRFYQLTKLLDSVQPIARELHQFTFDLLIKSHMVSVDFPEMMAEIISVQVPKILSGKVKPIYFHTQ

On to `CCC/C(=N\OCC)C1=C(O)CC(CC(C)SCC)CC1=O` (stereo not given), for which the call in [1], in assay [2], in assay [3], in assay [4], in assay [5] and in assay [6] was inactive. For the same molecule, the result in [7], in assay [8] and in assay [9] was inactive. In addition, the Potency result in assay [10], in [11], in assay [14] and in assay [15] was “inactive” throughout. Further, the Potency in assay [12] and in [13] was 61.5 µM (active) throughout.
On to `CCC(C)(C)c1cc(-n2nc3ccccc3n2)c(O)c(C(C)(C)CC)c1`, for which the result in [1], in [2], in assay [3], in assay [4], in [5] and in assay [6] was inactive. The molecule was called inactive in assay [7], in assay [8], in [9] and in assay [19]. In addition, the Potency result in assay [10], in assay [16], in assay [12], in [13], in assay [17] and in assay [18] was “inactive” throughout. The Potency result in assay [20], in assay [14] and in assay [15] was “inactive” throughout.
On to `O=C(Oc1ccc(Br)cc1)N1CCN2CCC1CC2`, for which the call in [1], in assay [2], in assay [3], in [4], in assay [5] and in [6] was inactive. The result in [7], in assay [8] and in assay [9] was inactive. Besides, the Potency entry in assay [10], in assay [11], in [17] and in [14] was “inactive” in each case. For the same molecule, the Potency in [12] is 54.5 µM (active); in assay [13], 61.1 µM (active).
Consider `Cc1cc(C)nc(Nc2ccccc2)n1`, for which the call in [1], in assay [2], in [3], in [4], in [5] and in assay [6] was inactive. Besides, the molecule was classed as inactive in [7], in assay [8] and in assay [9]. The Potency entry in assay [10], in assay [11], in [16], in assay [17] and in [14] was “inactive” throughout.
`CN1C(=S)CN=C(c2ccccc2)c2cc(Cl)ccc21`: the molecule was classed as inactive in assay [1], in assay [2], in [3], in assay [4], in assay [5] and in assay [6]. For the same molecule, the call in [7], in [8] and in assay [9] was inactive. The Potency was 12 µM (active) in [10], 23.7 µM (active) in assay [16] and 29.8 µM (active) in [13]. Besides, the Potency entry in assay [11], in [17] and in [15] was “inactive” each time.
On to `CCCSC(=O)Cl`, for which the molecule was classed as inactive in assay [1], in [2], in assay [3], in assay [4], in assay [5] and in assay [6]. Moreover, the call in [7], in [8] and in assay [9] was inactive. For the same molecule, the Potency result in [10], in assay [11], in [12], in [17], in assay [14] and in assay [15] was “inactive” throughout.
Regarding `CCCCOC(=O)c1ccccc1N`, the call in assay [1], in assay [2], in [3], in assay [4], in assay [5] and in assay [6] was inactive. Also, the outcome in assay [7], in assay [8] and in [9] was inactive. For the same molecule, the Potency entry in assay [10], in assay [11], in assay [16], in assay [12], in assay [17] and in assay [14] was “inactive” throughout.
On to `CC(C)COP(=O)(OCC(C)C)OCC(C)C`, for which the call in assay [1], in assay [2], in assay [3], in assay [4], in assay [5] and in [6] was inactive. Moreover, the outcome in assay [7], in assay [8] and in assay [9] was inactive. The Potency entry in assay [10], in [11], in [16], in [12], in assay [13] and in assay [17] was “inactive” throughout. Besides, the Potency entry in assay [14] and in assay [15] was “inactive” each time.
In the case of `COC(=O)C1=CCCN(C)C1`, the molecule was called inactive in assay [1], in assay [2], in [3], in assay [4], in assay [5] and in assay [6]. The outcome in assay [7], in assay [8] and in assay [9] was inactive. The Potency result in assay [10], in [16], in assay [13], in assay [17], in [14] and in assay [15] was “inactive” throughout.
